# D2 antag = antagonizes the human D2 dopamine receptor; HEK293 TREx D2 cells, calcium flux, dopamine EC80; inhibition, % at 10 µM; 340,000 tested, 2% active; in the data active = inhibition above about 30%; inactive = below that, where a call was filed; note: 0% is about no effect
#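 HEK293 T-REx D2 cells, tet-induced, calcium dye no-wash. Cpd pintool add, 180 s kinetic, then EC80 DA, 180 s kinetic. Ca flux read.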
# D2 PAM-1 = human D2 receptor positive allosteric modulation; potentiation, % (concentration not given with the values); P14416; 360,000 tested, 0.23% active; DiscoveRx D2 beta-arrestin cells, luminescence, 90 min; 100% = 57 uM dopamine signal; in the data active = potentiation above about 50%; inconclusive = mostly about 30% to 49%
#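 D2 cells co-treated with compound plus 50 nM dopamine (EC20) for 90 min at 37 deg C to detect potentiation. Beta-arrestin recruitment was read as enzyme-fragment luminescence after 1 h at ambient temperature. Full response was set by 57 uM dopamine.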
# D2 PAM-2 = positive allosteric modulators of human D2 dopamine receptor. AID 485347. 340,000 tested, 0.34% active. HEK293 T-REx D2, calcium flux, EC20 dopamine potentiation. potentiation, % at 10 µM;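 active = potentiation over 3 SD above the plate norm, cut at about 30% in these data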; note: 0% is about no effect
#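 Tetracycline-induced HEK293 T-REx cells force-coupled to calcium signalling expressed D2; compounds were pin-added after a 10 s baseline, read kinetically 180 s, then an EC20 dopamine challenge followed with a further 180 s calcium read.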
# D2 ag-1 = human D2 receptor agonism in beta-arrestin assay. DiscoveRx PathHunter D2 beta-arrestin, luminescence, 90 min; 100% = 57 uM dopamine signal. activation, % (test concentration not listed). 360,000 tested, 0.084% active; in the data active = activation above about 40%; inconclusive = between about 15% and that limit
#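 Agonist mode: compounds alone added to overnight-plated D2 PathHunter cells for 90 min at 37 C, with 57 uM final dopamine (EC100) defining full response. Beta-arrestin recruitment detected by chemiluminescent reagent, read after 1 h at ambient temperature.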
# D2 ag-2 = D2 dopamine receptor (human) agonism; HEK293 T-REx D2 cells, calcium flux agonist mode; 340,000 tested, 0.53% active; AID 485358; activation, % at 2 µM; P14416;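 active = activation over 3 SD above normal in the single-dose calcium agonist read, cut at about 30% in these data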; note: 0% is about no effect
#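 Agonism is scored from calcium flux in a force-coupled, inducible HEK293 cell line expressing D2, read kinetically for 180 s after compound addition against dopamine controls.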
# D3 ag = activates human D3 dopamine receptor beta-arrestin recruitment; Potency, µM (highest dose often 76.9 µM), for inactives: at the highest dose activation, most hits filed as activators; shares compounds with D2 ag-2; DiscoveRx D3 beta-arrestin cells, luminescence, 90 min; 2,300 tested, 4% active;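 note: potency is the fitted concentration of half-maximal effect; 100% = dopamine control response; nearly all actives have a fitted effect of over 70% in size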
# Target sequence (P35462 whole entry, looked up): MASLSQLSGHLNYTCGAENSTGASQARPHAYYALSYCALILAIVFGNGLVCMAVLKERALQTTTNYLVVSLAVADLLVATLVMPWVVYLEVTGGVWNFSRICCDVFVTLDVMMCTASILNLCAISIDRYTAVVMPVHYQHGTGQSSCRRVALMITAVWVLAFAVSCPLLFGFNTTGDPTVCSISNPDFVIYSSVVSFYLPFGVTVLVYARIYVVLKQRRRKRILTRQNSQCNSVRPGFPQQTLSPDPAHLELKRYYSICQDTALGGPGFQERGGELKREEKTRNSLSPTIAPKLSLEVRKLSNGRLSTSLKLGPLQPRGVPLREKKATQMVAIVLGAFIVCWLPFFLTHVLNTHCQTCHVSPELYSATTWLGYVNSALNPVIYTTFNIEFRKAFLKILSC
# D2 ag-3 = D2 receptor agonism, beta-arrestin counterscreen; 2,300 tested, 5.9% active; DiscoveRx PathHunter D2 beta-arrestin, luminescence, 90 min; response scale: percent relative to full dopamine signal; shares compounds with D2 ag-2; Potency, µM (series often up to 76.9 µM), without a hit: top-dose activation, most hits filed as activators; note: potency is the fitted concentration of half-maximal effect; % of control where 0% means no effect; nearly all actives have a fitted effect of over 70% in size
# An asterisk follows results filed as active; ? = inconclusive; nt = not tested or not shown. Rows were chosen to be rich in hits. Some 2.4% of all compounds tested hit in one or more screens of this group. Unless noted, calls come from the whole dose curve; as a rule, active = well fitted activation curve with a large enough effect; inconclusive = small, poorly fitted or top-dose-only effect; inactive = flat fitted curve, though single readings scatter.
SMILES,D2 antag,D2 PAM-1,D2 PAM-2,D2 ag-1,D2 ag-2,D3 ag,D2 ag-3
COc1cccc(NC(=O)CCN2CCN(c3ccccc3F)CC2)c1,76.6*,-7.8,-24.2,?,76.2*,?,?
COc1cccc(-n2c(CN3CCN(c4ccccn4)CC3)nc3ccc([N+](=O)[O-])cc3c2=O)c1,7.3,-10.3,-17.3,-0.6,27.6,-2.8%,2.9%
CC(C)=CC(=O)N1CC[C@@H](N2CCN(c3ccccc3F)CC2)[C@H](O)C1,46.3*,6.3,-15.0,43.1*,79.8*,21.4%,?
Cc1c(C(=O)NC2CCC(C)CC2)oc2ccccc12 (centres undefined),19.4,3.2,-23.6,9.0,42.6*,-5.1%,10.1%
COc1ccccc1N1CCN(CC(O)COc2ccc(C)c(C)c2)CC1 (centres undefined),nt,-20.0,nt,-1.6,nt,nt,nt
O=C1COc2cc(S(=O)(=O)CCC(=O)N3CCN(c4ccccc4)CC3)c(Cl)cc2N1,nt,nt,-4.9,nt,0.4,nt,nt
O=C(Nc1cccc(C(=O)N2CCOCC2)c1)c1ccc([N+](=O)[O-])cc1,-1.2,1.6,-3.7,-0.2,39.4*,?,2.5%
c1ccn2c(SCc3ccc4c(c3)OCCO4)nnc2c1,-4.7,-3.9,8.4,-2.3,-0.4,nt,nt
CCOC(=O)c1c(-c2cccc([N+](=O)[O-])c2)csc1NC(=O)C1CCCCC1,0.6,?,-6.6,6.7,0.3,nt,nt
Nc1ccc(C(=O)N/N=C\c2ccc(OC(=O)c3ccccc3Cl)cc2)cc1,32.6*,-24.0,11.1,-1.5,0.7,2.8%,0.9%
COc1cccc(-n2c(-c3ccco3)nc3nc4ccccc4nc32)c1,4.4,-2.2,-12.7,-2.7,0.3,nt,nt
COc1ccccc1NC(=O)CN1C(=O)CCSc2ccccc21,nt,nt,3.2,nt,-0.2,nt,nt
Cc1ccc(OCC(O)CN2CCN(c3ccccc3)CC2)cc1 (centres undefined),62.2*,-10.6,-22.8,2.7,45.7*,17.4%,4.9%
O=C(NCCOC(=O)c1ccc(C(=O)OCCNC(=O)c2cccnc2)s1)c1cccnc1,28.8,-2.0,-28.2,-4.8,69.2*,-7.6%,-3.7%
C=C[C@]1(C)C=C2C(=O)[C@@]3(O)OC(=O)[C@@]4(CCCC(C)(C)[C@H]34)[C@@]2(O)CC1,nt,7.8,nt,10.8,nt,nt,nt
Cc1cccc(CN2CCN(c3ncccn3)CC2)c1,82.8*,?,-30.4,?,86.8*,?,7.94µM*
COc1ccc(NC(=O)c2c(NCc3cccc(OC)c3)sc3c2CCC3)cc1,nt,nt,-2.4,nt,-0.8,nt,nt
C[C@@H]1CCCCCCCCC(=O)OCCN(C(=O)OC(C)(C)C)[C@H](C)CCCCCCCCC(=O)OCCN1C(=O)OC(C)(C)C,nt,-9.8,nt,-2.0,nt,nt,nt
Cc1cc(F)c(F)c(C(=O)N2CCCCC2C)c1Cl (centres undefined),-31.4,-5.5,1.4,-1.0,-0.2,nt,nt
c1ccc(N2CCN(CCc3nnc4n3CCCCC4)CC2)cc1,26.8,-20.1,10.7,5.1,32.2*,-1.7%,8.4%
COc1ccc(CCNC(=O)c2cc(Nc3ccccc3)nc3ccccc23)cc1OC,nt,nt,6.6,nt,-0.5,nt,nt
CN(C)S(=O)(=O)c1ccc(N2CCCC2)c(C(=O)NNC(=O)COc2cccc(F)c2)c1,23.7,-4.1,2.3,-1.2,-0.2,-6.6%,0.2%
O=C(c1ccco1)N1CCN(CCCCOc2cccc3ccccc23)CC1,83.6*,3.3,-25.5,?,75.5*,?,?
CC1CN(C(=O)c2ccccc2NS(=O)(=O)c2ccc(Cl)cc2)CC(C)O1 (centres undefined),nt,-8.8,nt,1.0,nt,nt,nt
CCOC(=O)c1cccc(NC(=O)Cn2ncc3c4ccccc4n(Cc4ccccc4)c3c2=O)c1,nt,nt,-1.0,nt,0.0,nt,nt
SMILES,D2 antag,D2 PAM-1,D2 PAM-2,D2 ag-1,D2 ag-2,D3 ag,D2 ag-3
N#CC1=C(N)Oc2cc(O)c(Cl)cc2C1c1cccnc1 (centres undefined),-3.2,-5.0,0.2,4.3,14.0,nt,nt
CN(Cc1ccon1)C(=O)C1CCN(C2CCN(CCCc3ccccc3)CC2)CC1,19.5,-13.4,-11.5,-0.2,48.9*,-3.5%,24.1%
Cn1c(N)c(C(=O)Nc2ccccc2)c(=O)[nH]c1=O,nt,-6.2,nt,0.5,nt,nt,nt
COc1ccc2c(C)c(CCC(=O)NCc3ccc(C)cc3)c(=O)oc2c1,nt,nt,-7.7,nt,-1.1,nt,nt
c1ccc2c(C3CCO3)cccc2c1 (centres undefined),nt,-5.6,nt,-2.0,nt,-0.2%,-3.0%
Cc1c(-c2ccccc2)nc2ccccc2c1C(=O)OCC(=O)Nc1ncc(C(F)(F)F)cc1Cl,30.0*,-5.8,5.1,0.7,0.4,-3.9%,1.5%
CCOc1ccc(Oc2ccc(C(F)(F)F)cc2NC(=O)C2=COCCO2)cc1,nt,-1.3,nt,-1.3,nt,nt,nt
N#Cc1c(/N=C\c2ccc(O)c([N+](=O)[O-])c2)sc2c1CCCC2,17.6,20.3,-22.9,?,66.6*,?,12.9%
COCCOCC(O)CN1CCN(c2ccccc2)CC1 (centres undefined),59.0*,-24.2,-30.0,9.2,84.0*,21.6%,14.8%
COc1ccc(N2CCN(C(=O)CSc3nnc4n3C(C)(C)Cc3ccccc3-4)CC2)cc1,-6.0,-0.2,18.6,-1.7,-0.6,nt,nt
O=C(NCc1ccc(F)cc1)C1CCN(S(=O)(=O)c2ccc3c(c2)CCCN3C(=O)C2CCC2)CC1,nt,nt,-5.0,nt,1.0,nt,nt
Cc1cc(Cl)ccc1NC(=O)CN(c1ccccc1Br)S(C)(=O)=O,nt,nt,-4.9,nt,-1.3,nt,nt
COc1cccc(N2CCN(S(=O)(=O)c3ccc(-c4ccno4)cc3OC)CC2)c1,nt,nt,-3.0,nt,0.5,nt,nt
CN(C)CCCNc1oc(-c2ccc(Cl)cc2)nc1S(=O)(=O)c1ccccc1,nt,-6.3,nt,-5.7,nt,nt,nt
N#CC1=C(N)NC(SCC(=O)Nc2ccc(Br)cc2)=C(C#N)C12CCCCC2,-40.8,-36.2,-17.6,-0.8,75.4*,7.4%,8.0%
Cc1cc(C(=O)NNC(=O)c2ccc(C)c([N+](=O)[O-])c2)c(C)o1,-0.2,-4.1,7.7,-1.0,-0.6,nt,nt
C=CCn1c(SCC(=O)Nc2ccc(C(=O)O)cc2)nc2sc(C)c(C)c2c1=O,-2.2,-2.1,2.6,-2.2,-0.1,nt,nt
CC(CCc1ccc(O)cc1)N1CCC(Oc2ccc(C(=O)N3CCCC3)cc2)CC1 (centres undefined),39.1*,-12.3,-20.7,12.8,59.8*,?,18.1%
Cc1nn(CC(=O)N2CCN(c3ccccc3)CC2)c(=O)c2cc3cc(F)ccc3n12,nt,nt,5.7,nt,-0.2,nt,nt

# Screening data deposited in PubChem by National Center for Advancing Translational Sciences (NCATS).
